From PubChem BioAssay (Tox21) come the findings set out here.

Records with an inconclusive call do not appear. Active and inactive are the calls of the source. Unless noted, the call rests on the fitted dose curve; in most records, active means well fitted curve in the direction sought with a large enough effect in the repeat runs; inconclusive means weak or mixed curves; inactive means no such curve, though single readings can be large; an effect the other way counts as inactive or inconclusive.

Test [1] can be described thus: qHTS assay to identify small molecule agonists of the vitamin D receptor (VDR) signaling pathway - cell viability counter screen (AID 743224). Further: nearly all actives have a fitted effect of over 50% in size. Further: potency means the concentration at half of the fitted maximal effect. In short, it runs like this: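 VDR-bla cells were preincubated 4 h at 37C/5% CO2, then exposed to compounds for 16 h. After the 2 h room-temperature bla FRET read, CellTiter-Glo was added to the same wells and luminescence read after 30 min.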
On the technique in general: In qHTS, concentration-response curves come from the screen itself.

Test [2] can be described thus: qHTS assay to identify small molecule agonists of the NFkB signaling pathway - cell viability counter screen (AID 1159515; calls by dose curve; further: nearly all actives have a fitted effect of over 55% in size; further: potency means the concentration at half of the fitted maximal effect). In short, it runs like this:
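NFkB-bla ME-180 cells, 2,000/well, were plated overnight at 37 C, 5% CO2, then exposed to compounds in DMSO for 5 hr. After the bla FRET read, CellTiter-Glo was added to the same wells; luminescence was read after 30 min at room temperature.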

The nature of test [3]: qHTS assay to identify small molecule agonists of the endoplasmic reticulum stress response signaling pathway - cell viability counter screen (AID 1159517; calls by dose curve; further: nearly all actives have a fitted effect of over 50% in size; further: potency means the concentration at half of the fitted maximal effect). In short, it runs like this:
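Cells, HeLa ESRE-bla; density, 1,500/well; dosing, 5 hr at 37 C, 5% CO2; readout, CellTiter-Glo luminescence after 30 min RT.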

A short description of test [4]: qHTS assay to identify small molecule antagonists of the retinoid-related orphan receptor gamma (ROR-gamma) signaling pathway - cell viability counter screen (AID 1159520). Further: nearly all actives have a fitted effect of over 50% in size. Further: potency means the concentration at half of the fitted maximal effect. In short, it runs like this:
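Cytotoxicity was read from cellular ATP (CellTiter-Glo luminescence) after 16 hr at 37 C with 1 uM doxycycline induction. The inducer was added 2 hr after compound transfer to Tet-on ROR gamma CHO cells.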

Test [5] deals with Nuclear receptor ROR-gamma (Homo sapiens) (UniProt P51449). Briefly: qHTS assay to identify small molecule antagonists of the retinoid-related orphan receptor gamma (ROR-gamma) signaling pathway (AID 1159521; further: nearly all actives have a fitted effect of over 50% in size; further: potency means the concentration at half of the fitted maximal effect). In short, it runs like this:
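Test compounds were applied to Tet-on RORγ CHO cells 2 h ahead of doxycycline hyclate (1 uM final). Luciferase reporter activity was quantified by luminescence after 16 h at 37 C and 5% CO2.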

The nature of test [6]: qHTS assay to identify small molecule agonists of the AP-1 signaling pathway - cell viability counter screen (AID 1159525; calls by dose curve; further: nearly all actives have a fitted effect of over 55% in size; further: potency means the concentration at half of the fitted maximal effect). In short, it runs like this:
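Luminescent ATP readout (Cell Titer Glo, 30 min RT), normalised to DMSO and tetra n-octyl ammonium bromide controls. Cells were ME-180 AP-1-bla in 0.5% dialyzed FBS Opti-MEM, with a 5 h, 37 °C compound exposure.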

Test [7] can be described thus: qHTS assay to identify small molecule agonists of the RXR signaling pathway - cell viability counter screen (AID 1159529). Further: nearly all actives have a fitted effect of over 50% in size. Further: potency means the concentration at half of the fitted maximal effect. In short, it runs like this:
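Compounds dissolved in DMSO were pinned onto HEK 293T cells carrying a beta-lactamase reporter under RXR-alpha control and incubated 16 hr. Cytotoxicity was then quantified by CellTiter-Glo luminescence.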

Test [8] is described as follows: qHTS assay to identify small molecule antagonists of the retinoic acid receptor (RAR) signaling pathway (AID 1159552; further: nearly all actives have a fitted effect of over 50% in size; further: potency means the concentration at half of the fitted maximal effect). In short, it runs like this: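 Test chemicals and DMSO controls were pin-transferred onto C3RL4 cells a day after seeding; retinol (1 uM final) followed at once. Luminescent reporter output was quantified after 6 hr of co-incubation and 30 min with detection reagent.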

Test [9] can be described thus: qHTS assay to identify small molecule antagonists of the estrogen related receptor (ERR) signaling pathway from Tox21 library - cell viability counter screen (AID 1224834). Further: nearly all actives have a fitted effect of over 30% in size. Further: potency means the concentration at half of the fitted maximal effect. In short, it runs like this:
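ERR reporter cells were plated 6 h before compound addition, then exposed to test compounds in DMSO for 17.5 h at 37 C. Viability was read as CellTiter-Fluor fluorescence after a 30-minute incubation at 37 C.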

Test [10] has as its target Luciferin 4-monooxygenase (Photinus pyralis) (UniProt P08659). Briefly: qHTS assay to identify small molecule inhibitors of firefly luciferase (AID 1224835). Further: nearly all actives have a fitted effect of over 25% in size. Further: potency means the concentration at half of the fitted maximal effect. In short, it runs like this: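 Inhibition of purified Photinus luciferase is measured by luminescence. Substrate levels (D-luciferin, ATP) sit at their KM values. Each compound is tested in a concentration series.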

The nature of test [11]: qHTS assay to identify small molecule antagonists of the vitamin D receptor (VDR) signaling pathway - cell viability counter screen (AID 743225). Further: nearly all actives have a fitted effect of over 50% in size. Further: potency means the concentration at half of the fitted maximal effect. In short, it runs like this: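 Compounds were pinned onto VDR-bla HEK 293T cells together with 1-alpha,25-dihydroxyvitamin D3 at 3 nM final. After 16 h at 37C and 5% CO2 plus the reporter readout, cell viability was measured by CellTiter-Glo luminescence (30 min, room temperature).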

The nature of test [12]: qHTS assay to identify small molecule antagonists of the retinoid acid receptor (RAR) signaling pathway - cell viability counter screen (AID 1159551). Further: nearly all actives have a fitted effect of over 35% in size. Further: potency means the concentration at half of the fitted maximal effect. In short, it runs like this: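 C3RL4 cells were seeded overnight at 37 C, then treated with compounds plus 1 uM (final) retinol for 6 h at 37 C. Viability was read as ATP by CellTiter-Glo luminescence after 30 min at room temperature.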

Test [13] in a line: qHTS assay to identify small molecule agonists of the retinoic acid receptor (RAR) signaling pathway (AID 1159553). In short, it runs like this: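 C3RL4 cells carrying a RARE luciferase reporter were plated overnight at 37 C, then exposed to compounds in DMSO for 6 hr at 37 C and 5% CO2. Luminescence was read 30 min after luciferase reagent addition at room temperature.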
Test [14] in a line: qHTS assay to identify small molecule antagonists of the estrogen related receptor (ERR) signaling pathway (AID 1224819). In short, it runs like this: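 ERR reporter cells were plated at 2,000 cells/well and left 6 h at 37 C/5% CO2 before pin-tool transfer of compounds in DMSO. After 18 h at 37 C, One-Glo was added and luminescence was read 30 min later at room temperature.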

The nature of test [15]: qHTS assay to identify small molecule agonists of the estrogen related receptor (ERR) signaling pathway (AID 1224820). In short, it runs like this: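 Quantitative HTS of the LOPAC library used NTP ERR reporter cells treated 18 h at 37 C. Signal is luminescence after One-Glo addition and a 30 min room-temperature incubation.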
The nature of test [16]: qHTS assay to identify small molecule antagonists of the estrogen related receptor signaling pathway with the pleiotropic PPARgamma coactivator (PGC) cell viability counter screen (AID 1224822; further: series mostly up to about 46 µM). In short, it runs like this:
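PGC/ERR cells were seeded at 2,000 cells/well, rested 6 h at 37 C/5% CO2, then given compounds in DMSO by pin tool and incubated 17.5 h at 37 C. Viability came from CellTiter-Fluor fluorescence after 30 min.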

Test [17] in a line: qHTS assay to identify small molecule agonists of the estrogen related receptor signaling pathway with the pleiotropic PPARgamma coactivator (PGC) (AID 1224823). In short, it runs like this: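 Cell-based luciferase assay in the NTP-supplied PGC/ERR line, 2,000 cells/well; 18 h compound exposure at 37 C, luminescence after One-Glo.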
Test [18] can be described thus: qHTS assay to identify small molecule agonists of the AP-1 signaling pathway (AID 1159526; calls by dose curve).
The target of test [19] is Retinoic acid receptor RXR-alpha (Homo sapiens) (UniProt P19793). The experiment in a line: qHTS assay to identify small molecule agonists of the RXR signaling pathway (AID 1159527; calls by dose curve; further: nearly all actives have a fitted effect of over 35% in size). In short, it runs like this: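 Using 9-cis retinoic acid as the reference agonist, chemicals were tested in HEK 293T cells […] for 16 hr; substrate loading lasted 2 hr at room temperature.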
Chain of Retinoic acid receptor RXR-alpha (Homo sapiens) (P19793 whole entry, looked up): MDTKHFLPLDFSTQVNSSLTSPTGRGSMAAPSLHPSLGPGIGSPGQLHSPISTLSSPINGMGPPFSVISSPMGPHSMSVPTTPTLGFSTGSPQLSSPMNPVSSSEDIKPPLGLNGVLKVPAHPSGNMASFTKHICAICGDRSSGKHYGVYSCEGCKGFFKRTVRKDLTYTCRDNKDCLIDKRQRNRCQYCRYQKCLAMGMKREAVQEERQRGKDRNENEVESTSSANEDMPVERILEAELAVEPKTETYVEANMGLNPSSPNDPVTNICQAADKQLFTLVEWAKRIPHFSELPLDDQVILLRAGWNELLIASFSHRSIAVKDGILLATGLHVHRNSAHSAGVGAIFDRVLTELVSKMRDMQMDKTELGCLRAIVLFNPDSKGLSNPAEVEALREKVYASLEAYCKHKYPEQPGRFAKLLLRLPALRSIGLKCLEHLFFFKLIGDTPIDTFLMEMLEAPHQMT

Chain of Luciferin 4-monooxygenase (Photinus pyralis) (P08659 whole entry, looked up): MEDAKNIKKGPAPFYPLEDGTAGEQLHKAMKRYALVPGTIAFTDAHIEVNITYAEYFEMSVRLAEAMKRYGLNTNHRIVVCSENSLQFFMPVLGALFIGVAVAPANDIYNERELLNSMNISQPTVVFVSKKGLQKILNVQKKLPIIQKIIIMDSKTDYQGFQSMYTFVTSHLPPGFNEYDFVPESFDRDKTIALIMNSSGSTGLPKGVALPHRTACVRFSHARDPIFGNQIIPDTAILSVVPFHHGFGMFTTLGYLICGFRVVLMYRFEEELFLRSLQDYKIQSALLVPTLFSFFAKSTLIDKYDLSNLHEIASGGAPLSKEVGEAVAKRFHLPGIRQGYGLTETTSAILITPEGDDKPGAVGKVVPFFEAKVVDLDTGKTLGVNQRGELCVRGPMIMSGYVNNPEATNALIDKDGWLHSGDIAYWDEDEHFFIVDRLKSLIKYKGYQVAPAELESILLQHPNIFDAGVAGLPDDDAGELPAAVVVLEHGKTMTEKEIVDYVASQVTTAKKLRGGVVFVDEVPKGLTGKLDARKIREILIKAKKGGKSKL

Take `O=c1[nH]sc2ccccc12`: the Potency in [1] is 12.3 µM (active); in test [2], 49 µM (active); in test [3], 54.9 µM (active); in test [4], 21.7 µM (active); in test [5], 17.2 µM (active); in test [6], 34.7 µM (active). Also, the Potency in test [7] is 19.5 µM (active); in test [8] it was 17.2 µM (active); in [9] it was 61.1 µM (active); in test [10], 20 µM (active).
Regarding `COCCCC/C(=N\OCCN)c1ccc(C(F)(F)F)cc1`, the Potency result in test [11], in test [2], in test [3], in test [4], in test [5] and in test [6] was “inactive” each time. Moreover, the Potency result in test [12], in test [13], in test [14], in test [16], in test [9] and in [10] was “inactive” each time. Besides, in [8], the Potency is 23.7 µM (active). In addition, the molecule was classed as inactive in test [15] and in test [17].
Consider `CCCCCCCCn1sc(Cl)c(Cl)c1=O`, for which the Potency in test [1] was 2.75 µM (active); in test [11] it was 6.92 µM (active); in test [2] it was 9.77 µM (active); in [3], 3.47 µM (active); in test [4], 2.73 µM (active); in test [5], 4.86 µM (active). For the same molecule, the Potency in test [6] was 19.5 µM (active); in test [12], 13.7 µM (active); in test [8] it was 27.3 µM (active).
On to `Cc1oc(-c2ccccc2)nc1CCC(=O)c1ccc(CC2SC(=O)NC2=O)cc1` (stereo not given), for which the Potency result in test [2], in test [3], in [4], in [6], in [18] and in test [7] was “inactive” throughout. The Potency result in test [12], in test [8], in test [13] and in test [10] was “inactive” each time.
Take `CCCC(C)c1ccccc1O` (stereo not given): the Potency entry in test [1], in test [11], in [2], in test [3], in test [4] and in test [5] was “inactive” throughout. In addition, the Potency result in [19], in test [12], in test [8], in test [13], in test [9] and in [10] was “inactive” in each case.
Take `OCCN1CCN(CC/C=C2/c3ccccc3Sc3ccc(C(F)(F)F)cc32)CC1`: the Potency in test [11] is 23.9 µM (active); in test [2], 26.8 µM (active); in test [3] it was 23.9 µM (active); in test [4], 29.8 µM (active); in test [5], 26.6 µM (active); in test [6], 23.9 µM (active). Besides, the Potency in test [7] is 19 µM (active); in test [8], 26.6 µM (active); in test [9], 29.8 µM (active). In addition, the molecule was classed as inactive in test [15] and in test [17]. For the same molecule, in [16], the Potency result was “inactive”.
On to `[O-][n+]1ccccc1SSc1cccc[n+]1[O-]`, for which the Potency in test [2] was 0.233 µM (active); in test [3] it was 4.14 µM (active); in test [4], 0.103 µM (active); in [5], 0.058 µM (active); in test [7], 0.165 µM (active); in test [8] it was 0.092 µM (active). Further, the Potency in test [9] was 0.366 µM (active); in [10] it was 0.425 µM (active).
For the molecule `NC(=O)NS(=O)(=O)c1ccc(N)cc1`, the Potency entry in test [11], in test [2], in test [3], in test [4], in test [6] and in [18] was “inactive” each time. Moreover, the Potency result in test [19], in test [7], in [12], in [8], in test [13] and in test [10] was “inactive” in each case.
For `O=c1[nH]cnc2nc[nH]c12`, the Potency result in test [11], in test [2], in test [3], in test [4], in [5] and in [18] was “inactive” throughout. Also, the Potency result in test [19], in test [7], in [8], in test [13], in test [9] and in test [10] was “inactive” in each case.
